# From PubChem BioAssay (NCATS)
# Values joined by “and” are separate entries in the source; they are usually repeats but may differ in a detail not shown here. Identical values can stand only once. Records with an inconclusive call do not appear. A call without a number means that no potency is given here. Active and inactive are the calls of the source. Unless noted, calls come from the whole dose curve; as a rule, active = well fitted curve in the direction sought with a large enough effect; inconclusive = small, poorly fitted or top-dose-only effect, or another doubt; inactive = no such curve, though single readings can be large; an effect the other way counts as inactive or inconclusive.
# How the values were obtained:
# [1] = Cell Viability - Hek293 (AID 427;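 active = compounds whose dose-response curve shows a full or clear partial loss of cell viability, called from curve shape rather than a numeric limit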;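 note: potency is the fitted concentration of half-maximal effect; cells exposed to compound for 40 hours at 37 °C before reading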); details: qHTS
# Summary of the method: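 Luminescent ATP content (CellTiter-Glo, 20 min at room temperature) was measured after a 40 hr, 37 °C compound exposure of HEK293 cells. AC50 values came from Hill-equation fits of qHTS concentration-response data normalized to DMSO and 100 uM tamoxifen.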
# [2] = Cell Viability - NIH 3T3 (AID 541); details: NIH 3T3 cell viability, qHTS; activity change, negative = cytotoxicity: at 92.2 µM (top of the series); note: nearly all actives have a fitted effect of over 25% in size
# Summary of the method: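 Luminescent ATP signal (CellTiter-Glo) served as the viability read-out after NIH 3T3 cells were exposed to compounds over a concentration range for 40 hr at 37 °C. Hill-equation modelling of concentration-response data gave AC50.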
# [3] = Cell Viability - H-4-II-E (AID 543); details: H-4-II-E rat hepatoma viability; series mostly up to 92.2 µM; note: nearly all actives have a fitted effect of over 35% in size
# Summary of the method: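 Luminescent ATP signal (CellTiter-Glo) served as the viability read-out, with cytotoxicity seen as a concentration-dependent ATP drop. Cells were treated for 40 hours in complete medium. AC50 values derive from Hill-equation modelling.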
# [4] = MultiTox-Fluor Cytotoxicity Assay - LYMP1-001 - Dead Cells (AID 946); details: LYMP1-001 lymphoblastoid cells, dead-cell protease fluorescence; series mostly up to 92.2 µM
# Summary of the method: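 Cytotoxicity as increased dead-cell protease fluorescence (bis-AAF-R110, 485/520 nm), read 60 min after MultiTox-Fluor reagent. Human lymphoblastoid line exposed 16 h; Hill-fitted AC50, with DMSO as 0% and 15 uM tetraoctylammonium bromide as 100%.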
# [5] = MultiTox-Fluor Cytotoxicity Assay - LYMP1-003 - Dead Cells (AID 961); details: LYMP1-003 lymphoblastoid cells, dead-cell protease fluorescence; series mostly up to 92.2 µM; note: nearly all actives have a fitted effect of over 70% in size
# Summary of the method: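 Dead-cell protease release, detected as bis-AAF-R110 fluorescence at 485/520 nm, was measured in LYMP1-003 cells after 16 h compound treatment at 37 C. AC50 values came from Hill-modeled qHTS curves normalized to DMSO (0%) and 15 uM tetraoctylammonium bromide (100%).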
# [6] = Cell Viability - LYMP2-007 (AID 979); details: LYMP2-007 lymphoblastoid cell viability; series mostly up to 92.2 µM;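 note: cells exposed to compound for 24 h before reading; nearly all actives have a fitted effect of over 60% in size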
# Summary of the method: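 Luminescent ATP signal (CellTiter-Glo) serves as the viability read-out after 24 hr compound treatment of lymphoblastoid cells in complete medium at 37 C. Concentration-response data were fitted to the Hill equation to give AC50 values.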
# [7] = Cell Viability - LYMP2-026 (AID 989); details: LYMP2-026 lymphoblastoid cell viability, qHTS; series mostly up to 92.2 µM; note: nearly all actives have a fitted effect of over 50% in size
# Summary of the method: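 Luminescent ATP signal (CellTiter-Glo, 30 min room temperature) measures viable lymphoblastoid cells after 24 hr compound treatment at 37 C. Decreased ATP reflects acute toxicity; AC50 values come from Hill-equation modeling.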
# [8] = molecular target: Bile acid receptor (Homo sapiens) (UniProt Q96RI1); test: qHTS assay for small molecule antagonists of farnesoid X receptor signaling (AID 588526; calls by dose curve); details: HEK293T FXR-UAS-bla, beta-lactamase ratio, antagonist mode; series mostly up to 76.7 µM
# Summary of the method: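 Beta-lactamase reporter antagonist mode: HEK293T FXR-UAS-bla cells, titrated compound, CDCA stimulation, 16 h 37 C, CCF4 dye 2 h RT. Data normalized to CDCA 50 uM and DMSO; Hill-fit IC50.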
# [9] = molecular target: Peroxisome proliferator-activated receptor delta (Homo sapiens) (UniProt Q03181); test: qHTS assay for small molecule agonists of peroxisome proliferator-activated receptor delta signaling (AID 588534; calls by dose curve); details: HEK293T PPARdelta-UAS-bla, beta-lactamase ratio, 18 h; series mostly up to 76.7 µM
# Summary of the method: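 Fluorescence from CCF4 substrate cleavage by beta-lactamase reporter, read 2 hrs at RT, measured agonist activity. Compounds were tested with 18 hrs exposure at 37 C. Concentration-response data fitted to Hill equation.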
# [10] = qHTS assay for small molecule antagonists of peroxisome proliferator-activated receptor delta signaling (AID 588535; active = well fitted inhibition curve with a large enough effect in the signal ratio, with a control signal flat, not every such curve was filed as active; the % refers to the signal ratio;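 for max response: cells co-treated with a PPAR-delta agonist as stimulator during compound exposure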); details: HEK293T PPARd-UAS-bla, beta-lactamase FRET ratio, 18 h; 460 nm channel
# Summary of the method: (§1)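 HEK293T PPAR-delta-UAS-bla cells, 4000/well, 2% charcoal/dextran FBS; 5 h 37 C; cpd titration; 18 h 37 C; CCF4 2 h RT; FI 460/530 nm; Hill fit → IC50, efficacy.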
# [11] = molecular target: Peroxisome proliferator-activated receptor delta (Homo sapiens) (UniProt Q03181); test: as above; details: HEK293T PPARd-UAS-bla, beta-lactamase FRET ratio, 18 h; series mostly up to 76.7 µM
# Summary of the method: as §1
# [12] = molecular target: Peroxisome proliferator-activated receptor gamma (Homo sapiens) (UniProt P37231); test: qHTS assay for small molecule antagonists of peroxisome proliferator-activated receptor gamma signaling (AID 588537; active = well fitted inhibition curve with a large enough effect in the signal ratio, with a control signal flat, not every such curve was filed as active; the % refers to the signal ratio;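 note: reporter cells co-stimulated with 50 nM rosiglitazone agonist during compound treatment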); details: HEK293 PPARg-UAS-bla, beta-lactamase ratio, antagonist mode; series mostly up to 76.8 µM
# Summary of the method: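 Antagonist mode, beta-lactamase reporter in HEK293; charcoal/dextran FBS 1%; 3000 cells/well, 37 C 6-6.5 h; cpd titration + rosiglitazone 50 nM final, 16 h 37 C; CCF4, 2 h RT; 460/530 nm; Hill fit → IC50, efficacy.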
# [13] = molecular target: Retinoic acid receptor RXR-alpha (Homo sapiens) (UniProt P19793); test: qHTS assay for small molecule agonists of retinoid X receptor alpha signaling (AID 588544; calls by dose curve); details: HEK293T RXRa-UAS-bla, beta-lactamase reporter, 18 h; series mostly up to 76.7 µM
# [14] = molecular target: Voltage-gated inwardly rectifying potassium channel KCNH2 (Homo sapiens) (UniProt Q12809); test: qHTS Assay for Small Molecule Inhibitors of the Human hERG Channel Activity (AID 588834); details: U2OS BacMam hERG, FluxOR thallium flux fluorescence; series mostly up to 92.2 µM;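 note: top concentration of the series differs between compounds; lower thallium flux fluorescence means stronger hERG block; nearly all actives have a fitted effect of over 50% in size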
# Summary of the method: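 hERG-BacMam U2OS, 2000 cells/well; 0.7X FluxOR loading 1 hr RT dark; cpd ~10 min 37 °C; stim buffer; FDSS fluorescence 2 min @ 1 s; AC50 Hill fit.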
# [15] = qHTS assay for small molecule disruptors of the mitochondrial membrane potential - 5 hr assay (AID 651755; calls by dose curve; note: nearly all actives have a fitted effect of over 40% in size); details: JC-1-type ratio dye; series mostly up to 92.2 µM
# Summary of the method: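 HepG2, 2,000 cells/well, overnight attach; cpd or DMSO 5 hr, 37C/5% CO2; Mito-MPS 30 min 37C; fluor 490/535 + 540/590 nm.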
# [16] = qHTS assay for environmental chemicals that activate the Aryl hydrocarbon Receptor (AhR) signaling pathway (AID 651777); details: 1A2-DRE human hepatoma cells, luciferase, 24 h; activation: stronger effect = higher value; note: nearly all actives have a fitted effect of over 15% in size
# Summary of the method: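 Human hepatoma 1A2-DRE cells, stably carrying a dioxin response element and CYP1A2 promoter driving luciferase, were exposed to compounds for 24 hr at 37 C and 5% CO2. Luciferase signal was then read after 30 min One-Glo at room temperature.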
# [17] = molecular target: Peroxisome proliferator-activated receptor alpha (Homo sapiens) (UniProt Q07869); test: qHTS assay for small molecule agonists of the peroxisome proliferator-activated receptor alpha (PPARalpha) signaling pathway (AID 651778); details: PathHunter PPARalpha complementation, chemiluminescence, 6 h; stronger effect = higher value
# Summary of the method: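 Chemiluminescence from complemented enzyme reported PPARalpha activation in cells after 6 hr of compound treatment at 37 C. The detection reagent was incubated for 60 min at room temperature, and compounds were scored as agonists.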
# [18] = Cell Viability - HUV-EC-C (AID 542); details: HUV-EC-C endothelial cell viability, qHTS; series mostly up to 92.2 µM; note: nearly all actives have a fitted effect of over 35% in size
# Summary of the method: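 qHTS cytotoxicity: HUV-EC-C, 1000 cells/well, 5 hr settle, compound 40 hr 37 °C, CellTiter-Glo, luminescence. AC50 via Hill equation.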
# [19] = molecular target: Thyroid hormone receptor beta (Homo sapiens) (UniProt P10828); test: qHTS assay for small molecule antagonists of thyroid hormone receptor beta signaling (AID 588547; active = well fitted inhibition curve with a large enough effect in the signal ratio, with a control signal flat, not every such curve was filed as active; the % refers to the signal ratio;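 note: cells stimulated with 0.4 nM T3 agonist during compound exposure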); details: TR-UAS-bla HEK293, beta-lactamase ratio, antagonist mode, 18 h
# Summary of the method: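 Inhibition of T3-driven (0.4nM final) beta-lactamase reporter activity was measured over 0.59 nM to 92 uM compound after 18 h at 37 C. The cells were GripTite HEK293 TR-UAS-bla in charcoal/dextran-stripped serum, with CCF4 ratio read-out and IC50 from Hill fits.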
# [20] = Cellular Toxicity (caspase-3) N2a (AID 665); details: N2a cells, luminescence, normalized: DMSO 0%, 10 µM staurosporine 100%; at 92.2 µM (top of the series);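 note: compound exposure lasted 16 h at 37 °C before readout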
# Summary of the method: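 N2a cells, 1500/well, 5 h settle at 37 °C; cpd 16 h, 37 °C; Caspase-Glo 3/7, 1 h RT; luminescence. Norm: DMSO = 0, 10 uM staurosporine = 100%. AC50, Hill fit.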
# Peroxisome proliferator-activated receptor gamma (Homo sapiens), sequence (P37231 whole entry, looked up): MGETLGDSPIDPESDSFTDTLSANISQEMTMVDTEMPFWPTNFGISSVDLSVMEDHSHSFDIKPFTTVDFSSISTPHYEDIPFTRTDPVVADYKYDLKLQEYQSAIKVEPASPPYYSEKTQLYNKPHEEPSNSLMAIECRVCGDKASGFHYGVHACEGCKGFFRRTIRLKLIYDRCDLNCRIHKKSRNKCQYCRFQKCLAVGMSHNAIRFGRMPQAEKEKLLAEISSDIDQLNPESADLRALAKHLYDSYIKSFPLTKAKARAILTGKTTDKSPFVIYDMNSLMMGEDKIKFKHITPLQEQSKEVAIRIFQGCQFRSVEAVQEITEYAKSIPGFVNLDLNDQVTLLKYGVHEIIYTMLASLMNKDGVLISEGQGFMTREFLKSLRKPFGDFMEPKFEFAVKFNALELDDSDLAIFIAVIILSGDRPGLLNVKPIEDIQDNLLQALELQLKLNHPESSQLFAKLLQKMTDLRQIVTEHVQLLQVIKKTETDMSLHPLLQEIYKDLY
# Voltage-gated inwardly rectifying potassium channel KCNH2 (Homo sapiens), sequence (Q12809 whole entry, looked up): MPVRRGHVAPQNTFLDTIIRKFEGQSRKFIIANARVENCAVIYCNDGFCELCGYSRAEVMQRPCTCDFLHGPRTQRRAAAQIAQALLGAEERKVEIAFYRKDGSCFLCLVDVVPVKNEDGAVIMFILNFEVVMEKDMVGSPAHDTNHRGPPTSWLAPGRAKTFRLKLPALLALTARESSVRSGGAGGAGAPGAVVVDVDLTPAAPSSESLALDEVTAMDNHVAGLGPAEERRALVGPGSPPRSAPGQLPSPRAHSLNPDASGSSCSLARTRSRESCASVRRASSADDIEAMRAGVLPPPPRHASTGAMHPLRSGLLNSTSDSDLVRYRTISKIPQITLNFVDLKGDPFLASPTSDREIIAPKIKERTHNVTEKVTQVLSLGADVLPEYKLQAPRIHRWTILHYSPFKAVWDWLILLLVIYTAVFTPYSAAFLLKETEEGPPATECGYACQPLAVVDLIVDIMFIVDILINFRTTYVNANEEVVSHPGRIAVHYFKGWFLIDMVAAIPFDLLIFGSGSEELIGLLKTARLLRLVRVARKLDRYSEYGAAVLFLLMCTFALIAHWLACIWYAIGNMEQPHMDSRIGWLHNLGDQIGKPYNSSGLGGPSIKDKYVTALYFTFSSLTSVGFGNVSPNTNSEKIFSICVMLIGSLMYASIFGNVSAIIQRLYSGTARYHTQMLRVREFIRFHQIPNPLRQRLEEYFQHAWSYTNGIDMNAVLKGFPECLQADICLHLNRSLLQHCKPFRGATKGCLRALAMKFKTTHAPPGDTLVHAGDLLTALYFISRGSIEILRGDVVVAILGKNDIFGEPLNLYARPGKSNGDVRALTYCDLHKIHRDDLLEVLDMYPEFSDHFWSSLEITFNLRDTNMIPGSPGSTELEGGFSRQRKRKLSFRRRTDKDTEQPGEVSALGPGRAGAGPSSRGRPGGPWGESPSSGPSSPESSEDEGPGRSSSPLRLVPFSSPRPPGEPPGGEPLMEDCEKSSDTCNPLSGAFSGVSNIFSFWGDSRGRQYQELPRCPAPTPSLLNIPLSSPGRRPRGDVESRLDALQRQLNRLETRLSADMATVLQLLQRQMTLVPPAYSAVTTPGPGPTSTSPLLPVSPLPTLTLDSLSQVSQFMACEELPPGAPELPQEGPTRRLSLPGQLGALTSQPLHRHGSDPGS
# Retinoic acid receptor RXR-alpha (Homo sapiens), sequence (P19793 whole entry, looked up): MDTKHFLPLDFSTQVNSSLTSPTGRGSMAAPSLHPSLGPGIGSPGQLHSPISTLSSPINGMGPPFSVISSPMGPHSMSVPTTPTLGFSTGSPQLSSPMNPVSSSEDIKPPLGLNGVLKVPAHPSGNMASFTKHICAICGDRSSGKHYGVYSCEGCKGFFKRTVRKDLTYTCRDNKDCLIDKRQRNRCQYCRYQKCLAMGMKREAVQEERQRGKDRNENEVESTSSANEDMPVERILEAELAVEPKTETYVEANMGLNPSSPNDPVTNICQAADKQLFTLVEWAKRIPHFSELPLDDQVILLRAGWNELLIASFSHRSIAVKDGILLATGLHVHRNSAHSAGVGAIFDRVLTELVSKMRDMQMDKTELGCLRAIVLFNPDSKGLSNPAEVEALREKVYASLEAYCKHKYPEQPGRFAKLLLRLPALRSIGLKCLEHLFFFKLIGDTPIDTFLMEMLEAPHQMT
# Thyroid hormone receptor beta (Homo sapiens), sequence (P10828 whole entry, looked up): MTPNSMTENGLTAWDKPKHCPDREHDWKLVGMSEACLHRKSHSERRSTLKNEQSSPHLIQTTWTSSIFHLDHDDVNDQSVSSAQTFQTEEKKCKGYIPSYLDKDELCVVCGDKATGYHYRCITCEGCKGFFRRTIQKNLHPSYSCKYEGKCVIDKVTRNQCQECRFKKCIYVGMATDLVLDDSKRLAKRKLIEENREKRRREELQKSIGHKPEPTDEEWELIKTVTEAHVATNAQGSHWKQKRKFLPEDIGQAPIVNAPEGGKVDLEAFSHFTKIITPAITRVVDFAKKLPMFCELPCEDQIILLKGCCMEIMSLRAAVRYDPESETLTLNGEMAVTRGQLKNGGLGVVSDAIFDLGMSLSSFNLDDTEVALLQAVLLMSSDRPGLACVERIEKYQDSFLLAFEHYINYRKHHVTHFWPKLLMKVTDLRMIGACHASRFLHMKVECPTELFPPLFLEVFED
# Peroxisome proliferator-activated receptor delta (Homo sapiens), sequence (Q03181 whole entry, looked up): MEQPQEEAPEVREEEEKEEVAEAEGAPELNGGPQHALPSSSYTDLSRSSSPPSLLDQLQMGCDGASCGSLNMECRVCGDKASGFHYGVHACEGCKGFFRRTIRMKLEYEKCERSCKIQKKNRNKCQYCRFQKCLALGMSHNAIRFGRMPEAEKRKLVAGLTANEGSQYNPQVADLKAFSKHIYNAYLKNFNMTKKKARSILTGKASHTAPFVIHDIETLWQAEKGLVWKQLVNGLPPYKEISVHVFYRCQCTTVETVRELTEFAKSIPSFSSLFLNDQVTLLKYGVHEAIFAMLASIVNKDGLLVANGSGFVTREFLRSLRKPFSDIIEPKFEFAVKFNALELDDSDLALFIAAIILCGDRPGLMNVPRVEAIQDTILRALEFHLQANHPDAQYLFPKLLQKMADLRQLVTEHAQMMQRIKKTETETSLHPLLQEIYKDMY
# Bile acid receptor (Homo sapiens), sequence (Q96RI1 whole entry, looked up): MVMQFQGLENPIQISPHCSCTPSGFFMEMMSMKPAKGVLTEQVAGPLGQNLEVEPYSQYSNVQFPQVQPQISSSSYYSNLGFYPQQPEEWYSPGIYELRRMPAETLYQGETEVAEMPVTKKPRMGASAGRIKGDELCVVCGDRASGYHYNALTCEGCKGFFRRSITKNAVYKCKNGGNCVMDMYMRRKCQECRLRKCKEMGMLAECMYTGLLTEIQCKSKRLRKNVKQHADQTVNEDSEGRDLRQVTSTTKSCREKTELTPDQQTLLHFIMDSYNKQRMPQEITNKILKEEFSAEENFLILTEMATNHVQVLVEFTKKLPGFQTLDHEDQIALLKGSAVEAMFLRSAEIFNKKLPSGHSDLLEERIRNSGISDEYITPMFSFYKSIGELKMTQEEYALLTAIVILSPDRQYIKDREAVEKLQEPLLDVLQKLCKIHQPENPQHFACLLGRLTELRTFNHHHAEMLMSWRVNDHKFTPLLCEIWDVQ
# Peroxisome proliferator-activated receptor alpha (Homo sapiens), sequence (Q07869 whole entry, looked up): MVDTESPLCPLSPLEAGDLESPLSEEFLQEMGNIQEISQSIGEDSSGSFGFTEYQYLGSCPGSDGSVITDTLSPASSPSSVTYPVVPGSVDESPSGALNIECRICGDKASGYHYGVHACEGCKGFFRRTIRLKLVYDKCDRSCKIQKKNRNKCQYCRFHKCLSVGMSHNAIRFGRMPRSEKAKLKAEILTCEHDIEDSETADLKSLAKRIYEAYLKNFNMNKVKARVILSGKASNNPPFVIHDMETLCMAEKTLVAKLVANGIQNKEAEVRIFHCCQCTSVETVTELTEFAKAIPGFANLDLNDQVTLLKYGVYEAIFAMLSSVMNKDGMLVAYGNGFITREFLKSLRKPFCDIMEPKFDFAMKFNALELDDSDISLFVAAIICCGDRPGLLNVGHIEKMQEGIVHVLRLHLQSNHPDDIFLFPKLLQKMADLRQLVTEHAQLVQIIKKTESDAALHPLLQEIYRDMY
SMILES,Potency [1],"activity change, negative = cytotoxicity [2]",Potency [3],Potency [4],Potency [5],Potency [6],Potency [7],outcome [8],outcome [9],max response [10],Potency [11],Potency [12],Potency [13],Potency [14],Potency [15],activation [16],max response [17],Potency [18],activity change % (negative = inhibition) [19],caspase-3 activation [20]
C=C(C)C(=O)OCC1CO1 (centres undefined),> 92 µM (inactive),-17.7% (inactive),inactive,inactive,inactive,inactive,inactive,inactive,inactive,-13.4%,inactive,inactive,inactive,inactive,inactive,0.578% (inactive),-4.83% (inactive),,,
Cc1ccc(O)c(C)c1,> 92 µM (inactive),,inactive,inactive,inactive,inactive,,,inactive,-17.8% and 29.7%,inactive,inactive,inactive,,,,-1.5% (inactive) and -1.55% (inactive) and 1.86% (inactive),inactive,2.23% (inactive) and -13.2% (inactive) and -16.1% (inactive),
C=CC(=O)OCC,> 92 µM (inactive),,inactive,,,inactive,inactive,inactive,,26.1%,inactive,inactive,inactive,inactive,inactive,-0.74% (inactive),-5.18% (inactive),,,-1.92% (inactive)
CCC[CH2][Sn]([Cl])([Cl])[Cl],> 92 µM (inactive),,inactive,inactive,,inactive,inactive,inactive,inactive,31.1% and 8.78%,inactive,inactive,inactive,inactive,inactive,,,,9.88% (inactive),0.958% (inactive)
Clc1ccc2ccccc2c1,,7.96% (inactive),inactive,,,inactive,,inactive,inactive,-27.9%,inactive,inactive,,,inactive,0.057% (inactive),,inactive,,
O=C(Cl)/C=C/C(=O)Cl,> 92 µM (inactive),9.76% (inactive),inactive,,,,inactive,inactive,inactive,,,inactive,,inactive,inactive,-0.935% (inactive),-3.04% (inactive),,,-4.67% (inactive)
C=CC(=C)C,> 92 µM (inactive),,inactive,,inactive,,inactive,inactive,inactive,-16.7%,inactive,inactive,inactive,inactive,,,,,3.52% (inactive),
